# Measured values published in publication PMC11062922 (Nature Chemical Biology, 2023).
# Read-outs that look alike come from different tables or passages of the source.
# Columns and labels:
# Set-up in all cases: species or system human, MV4-11 + K-562 + COLO205 + SK-N-BE2 + OVCAR-8
# AURKA = details: read-out: apparent Kd; compound concentrations:100 nM and 1000 nM (sheet 'Samples'); n = 1
# AURKB = details: read-out: apparent Kd, n = 1
# DDR1 = details: read-out: apparent Kd; compound concentrations:100 nM and 1000 nM (sheet 'Samples'); n = 1
# DDR2 = details: read-out: apparent Kd; compound concentrations:100 nM and 1000 nM (sheet 'Samples'); n = 1
# FLT3 = details: read-out: apparent Kd; compound concentrations:100 nM and 1000 nM (sheet 'Samples'); n = 1
# FLT4 = details: read-out: apparent Kd; compound concentrations:100 nM and 1000 nM (sheet 'Samples'); n = 1
# MET = details: read-out: apparent Kd; compound concentrations:100 nM and 1000 nM (sheet 'Samples'); n = 1
# PLK4 = details: read-out: apparent Kd; compound concentrations:100 nM and 1000 nM (sheet 'Samples'); n = 1
# RET = details: read-out: apparent Kd; compound concentrations:100 nM and 1000 nM (sheet 'Samples'); n = 1
# TGFBR2 = details: read-out: apparent Kd; compound concentrations:100 nM and 1000 nM (sheet 'Samples'); n = 1
# TNK1 = details: read-out: apparent Kd; compound concentrations:100 nM and 1000 nM (sheet 'Samples'); n = 1
# BUB1 = details: read-out: apparent Kd; compound concentrations:100 nM and 1000 nM (sheet 'Samples'); n = 1
# CDC42BPA = details: read-out: apparent Kd; compound concentrations:100 nM and 1000 nM (sheet 'Samples'); n = 1
# CDC42BPB = details: read-out: apparent Kd; compound concentrations:100 nM and 1000 nM (sheet 'Samples'); n = 1
# CDC42BPG = details: read-out: apparent Kd; compound concentrations:100 nM and 1000 nM (sheet 'Samples'); n = 1
# CDC7 = details: read-out: apparent Kd; compound concentrations:100 nM and 1000 nM (sheet 'Samples'); n = 1
# LATS1 = details: read-out: apparent Kd; compound concentrations:100 nM and 1000 nM (sheet 'Samples'); n = 1
# MELK = details: read-out: apparent Kd; compound concentrations:100 nM and 1000 nM (sheet 'Samples'); n = 1
# PIM1 = details: read-out: apparent Kd; compound concentrations:100 nM and 1000 nM (sheet 'Samples'); n = 1
# PKN1 = details: read-out: apparent Kd; compound concentrations:100 nM and 1000 nM (sheet 'Samples'); n = 1
# PKN2 = details: read-out: apparent Kd; compound concentrations:100 nM and 1000 nM (sheet 'Samples'); n = 1
# PRKCA = details: read-out: apparent Kd; compound concentrations:100 nM and 1000 nM (sheet 'Samples'); n = 1
# PRKCB = details: read-out: apparent Kd; compound concentrations:100 nM and 1000 nM (sheet 'Samples'); n = 1
# PRKCD = details: read-out: apparent Kd; compound concentrations:100 nM and 1000 nM (sheet 'Samples'); n = 1
# PRKCI = details: read-out: apparent Kd; compound concentrations:100 nM and 1000 nM (sheet 'Samples'); n = 1
# PRKG1 = details: read-out: apparent Kd; compound concentrations:100 nM and 1000 nM (sheet 'Samples'); n = 1
# PRKX = details: read-out: apparent Kd; compound concentrations:100 nM and 1000 nM (sheet 'Samples'); n = 1
# ROCK2 = details: read-out: apparent Kd; compound concentrations:100 nM and 1000 nM (sheet 'Samples'); n = 1
# RPS6KA4 = details: read-out: apparent Kd; compound concentrations:100 nM and 1000 nM (sheet 'Samples'); n = 1
# RPS6KA5 = details: read-out: apparent Kd; compound concentrations:100 nM and 1000 nM (sheet 'Samples'); n = 1
# RPS6KB1 = details: read-out: apparent Kd; compound concentrations:100 nM and 1000 nM (sheet 'Samples'); n = 1
# FECH = details: read-out: apparent Kd; compound concentrations: 100 nM and 1000 nM (sheet 'Samples'), CATDS: 9.1141958763267306E-2; n = 1
# FRK = details: read-out: apparent Kd; compound concentrations: 100 nM and 1000 nM (sheet 'Samples'), CATDS: 0.20541048122338901; n = 1
# HCK = details: read-out: apparent Kd; compound concentrations: 100 nM and 1000 nM (sheet 'Samples'), CATDS: 0.153376634791901; n = 1
# LCK = details: read-out: apparent Kd; compound concentrations: 100 nM and 1000 nM (sheet 'Samples'), CATDS: 0.126638477949608; n = 1
# LYN = details: read-out: apparent Kd; compound concentrations: 100 nM and 1000 nM (sheet 'Samples'), CATDS: 0.11348132537540701; n = 1
# MAP2K5 = details: read-out: apparent Kd; compound concentrations: 100 nM and 1000 nM (sheet 'Samples'), CATDS: 9.4476183920835705E-2; n = 1
# TNK2 = details: read-out: apparent Kd; compound concentrations: 100 nM and 1000 nM (sheet 'Samples'), CATDS: 0.38594497215225099; n = 1
# BMP2K = details: read-out: apparent Kd; compound concentrations: 100 nM and 1000 nM (sheet 'Samples'), CATDS: 0.35520277596049099; n = 1
# MYLK3 = details: read-out: apparent Kd; compound concentrations: 100 nM and 1000 nM (sheet 'Samples'), CATDS: 0.39880703654606497; n = 1
# TNIK = details: read-out: apparent Kd; compound concentrations: 100 nM and 1000 nM (sheet 'Samples'), CATDS: 0.27194394843596698; n = 1
structure (smiles),measurement,setting,value
CN1CCN(C(=O)c2ccc(NC(=O)Nc3ccc(N(C)c4ccnc(Nc5ccc(CS(C)(=O)=O)cc5)n4)cc3)cc2)CC1.Cl [GW830263A],potency estimated from few doses,AURKA,303 nM
same,potency estimated from few doses,AURKB; compound concentrations:100 nM and 1000 nM (sheet 'Samples'),247 nM
same,potency estimated from few doses,DDR1,816 nM
same,potency estimated from few doses,DDR2,1150 nM
same,potency estimated from few doses,FLT3,108 nM
same,potency estimated from few doses,FLT4,566 nM
same,potency estimated from few doses,MET,2330 nM
same,potency estimated from few doses,PLK4,873 nM
same,potency estimated from few doses,RET,708 nM
same,potency estimated from few doses,TGFBR2,2130 nM
same,potency estimated from few doses,TNK1,357 nM
CCn1c(-c2nonc2N)nc2cncc(C(=O)N3CCNCC3)c21.Cl [SB-759335-B],potency estimated from few doses,BUB1,543 nM
same,potency estimated from few doses,CDC42BPA,1080 nM
same,potency estimated from few doses,CDC42BPB,1640 nM
same,potency estimated from few doses,CDC42BPG,2060 nM
same,potency estimated from few doses,CDC7,2080 nM
same,potency estimated from few doses,LATS1,1940 nM
same,potency estimated from few doses,MELK,1040 nM
same,potency estimated from few doses,PIM1,501 nM
same,potency estimated from few doses,PKN1,813 nM
same,potency estimated from few doses,PKN2,119 nM
same,potency estimated from few doses,PRKCA,1900 nM
same,potency estimated from few doses,PRKCB,1510 nM
same,potency estimated from few doses,PRKCD,1200 nM
same,potency estimated from few doses,PRKCI,2020 nM
same,potency estimated from few doses,PRKG1,135 nM
same,potency estimated from few doses,PRKX,750 nM
same,potency estimated from few doses,ROCK2,24.7 nM
same,potency estimated from few doses,RPS6KA4,723 nM
same,potency estimated from few doses,RPS6KA5,142 nM
same,potency estimated from few doses,RPS6KB1,115 nM
Cc1ccc(C(=O)Nc2ccc(Nc3ccnc4cc(-c5nccs5)ccc34)cc2O)cc1.Cl [GW494702A],potency estimated from few doses,"AURKB; compound concentrations: 100 nM and 1000 nM (sheet 'Samples'), CATDS: 8.5065344981926597E-2",1430 nM
same,potency estimated from few doses,FECH,1090 nM
same,potency estimated from few doses,FRK,152 nM
same,potency estimated from few doses,HCK,267 nM
same,potency estimated from few doses,LCK,412 nM
same,potency estimated from few doses,LYN,547 nM
same,potency estimated from few doses,MAP2K5,956 nM
same,potency estimated from few doses,TNK2,55.9 nM
Nc1cccc(-c2ccc3c(N)n[nH]c3c2)c1 [GSK2193613A],potency estimated from few doses,BMP2K,1270 nM
same,potency estimated from few doses,MYLK3,1020 nM
same,potency estimated from few doses,TNIK,2310 nM
